Test [1] concerns the target Retinoic acid receptor RXR-alpha (Homo sapiens) (UniProt P19793). Kind of test: OT_NURR1_NURR1RXRa_1440: Odyssey Thera (OT) 24-hour HEK293T Protein Complementation Assay for Nurr1/retinoid X receptor (RXR) (AID 2283386; active means hit-call score of the fitted dose curve at least 0.9, where 1 is the maximum). The procedure, abridged: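 Gain in fluorescence, fitted relative to DMSO, reflects Nurr1–RXRα association in HEK293T cells after 24 h dosing. Bait and prey are each linked to a reporter-protein fragment that reassembles on interaction.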

For test [2], the target named is Peroxisome proliferator-activated receptor gamma (Homo sapiens) (UniProt P37231). Kind of test: OT_PPARg_PPARgSRC1_0480: Odyssey Thera (OT) 8-hour Protein-Complementation Assay for Peroxisome Proliferator-activated Receptor Gamma / SRC-1 Co-activator (AID 2283387; active means hit-call score of the fitted dose curve at least 0.9, where 1 is the maximum). The procedure, abridged:
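Protein-fragment complementation of split Venus YFP reports PPARg/SRC-1 interaction in HEK293T (transfected 48 h before treatment), exposed 8 h. Readout: N/C fluorescence ratio at 488 nm from imaging, Draq5 for segmentation, positive fit relative to DMSO.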

Test [3] has the same target. Kind of test: OT_PPARg_PPARgSRC1_1440: Odyssey Thera (OT) 24-hour Protein-Complementation Assay for Peroxisome Proliferator-activated Receptor Gamma/ SRC-1 Co-activator (AID 2283388; active means hit-call score of the fitted dose curve at least 0.9, where 1 is the maximum). The procedure, abridged:
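HEK293T transiently transfected with PPARg/SRC-1 split-Venus YFP fusions 48 h before dosing, then treated 24 h at 37C. Fixed cells imaged; nuclear/cytoplasmic 488 nm fluorescence ratio, gain of signal versus DMSO.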

Read-out in test [4]: Tumor necrosis factor receptor superfamily member 6 (Homo sapiens) (UniProt P25445)
Kind of test: LTEA_HepaRG_FAS: Life Technologies and Expression Analysis (LTEA) Assay for Fas cell surface death receptor (FAS) using HepaRG (AID 2283447). Particulars: mRNA level, 48 h; actives raise or lower the signal. A digest of the protocol:
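Differentiated human HepaRG cells, pre-cultured 48 h, were exposed in duplicate for 48 h to 8-point half-log concentrations (top 100 uM, 0.5% DMSO) in serum-free induction medium; FAS mRNA measured by qRT-PCR, normalized to ACTB/GAPDH/POLR2A, bidirectional fit versus DMSO.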

Read-out in test [5]: Cyclin D2 (CCND2), CCND2 (gene 894)
The test can be described thus: LTEA_HepaRG_CCND2: Life Technologies and Expression Analysis (LTEA) Assay for Cyclin D2 (CCND2) using HepaRG (AID 2283449).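 Further: CCND2 transcript measured by TaqMan qRT-PCR and normalised to three housekeeping genes.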 Particulars: mRNA level, 48 h; actives raise or lower the signal. A digest of the protocol:
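In this HepaRG study, an eight-point concentration series (max 100 uM, 0.5% DMSO) is applied for 48 h. CCND2 mRNA change is derived by qRT-PCR normalised to ACTB, GAPDH and POLR2A.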

Read-out in test [6]: Cyclin Dependent Kinase Inhibitor 1A (CDKN1A), CDKN1A (gene 1026)
The test can be described thus: LTEA_HepaRG_CDKN1A: Life Technologies and Expression Analysis (LTEA) Assay for Cyclin Dependent Kinase Inhibitor 1A (CDKN1A) using HepaRG (AID 2283450). The settings on record: mRNA level, 48 h; actives raise or lower the signal. The procedure, abridged:
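Differentiated HepaRG cells in serum-free induction medium, exposed 48 h in duplicate to eight half-log concentrations up to 100 uM in 0.5% DMSO. mRNA measured by TaqMan qRT-PCR, normalized to ACTB, GAPDH, POLR2A; bidirectional fit versus DMSO.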

Read-out in test [7]: Cyclin D1 (CCND1), CCND1 (gene 595)
The test can be described thus: LTEA_HepaRG_CCND1: Life Technologies and Expression Analysis (LTEA) Assay for Cyclin D1 (CCND1) using HepaRG (AID 2283451).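 On AC50: TaqMan qRT-PCR transcript level normalised to ACTB GAPDH and POLR2A housekeeping genes.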 Particulars: mRNA level, 48 h; actives raise or lower the signal. A digest of the protocol:
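Differentiated HepaRG cells exposed 48 h in serum-free induction medium to eight half-log concentrations from 100 uM top, 0.5% DMSO, duplicates. CCND1 mRNA measured by Fluidigm TaqMan qRT-PCR, normalised to ACTB, GAPDH, POLR2A; bidirectional fit.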

Read-out in test [8]: catalase (CAT), CAT (gene 847)
The test can be described thus: LTEA_HepaRG_CAT: Life Technologies and Expression Analysis (LTEA) Assay for catalase (CAT) using HepaRG (AID 2283452).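 On AC50: TaqMan qRT-PCR signal normalized to ACTB GAPDH and POLR2A housekeeping genes.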 Particulars: mRNA level, 48 h; actives raise or lower the signal. A digest of the protocol:
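Differentiated HepaRG cells in serum-free induction medium were dosed 48 h in duplicate, eight half-log concentrations from 100 uM in 0.5% DMSO. Transcript measured by TaqMan qRT-PCR, normalised to ACTB/GAPDH/POLR2A, fitted bidirectionally against DMSO.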

Read-out in test [9]: Fatty acid synthase (Homo sapiens) (UniProt P49327)
The test can be described thus: LTEA_HepaRG_FASN: Life Technologies and Expression Analysis (LTEA) Assay for Fatty Acid Synthase (FASN) using HepaRG (AID 2283448). Particulars: mRNA level, 48 h; actives raise or lower the signal. A digest of the protocol:
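FASN transcript measured by TaqMan qRT-PCR, normalised to three housekeeping genes, after 48 h chemical exposure of HepaRG cells. Eight-point half-log series from 100 uM in 0.5% DMSO, duplicates; gain or loss fitted against vehicle.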

Test [10] can be described thus: CEETOX_H295R_11DCORT: CeeTox H295R High-throughput Steroidogenesis Assay for 11-Deoxycortisol (11DCORT) (AID 2283432). Particulars: actives raise or lower the signal. A digest of the protocol:
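Human adrenal H295R cells were prestimulated with 10 uM forskolin for 48 h, then exposed to test chemical (0.1% DMSO final) for 48 h. Medium 11-deoxycortisol was quantified by MTBE extraction and HPLC-MS/MS; bidirectional fitting relative to DMSO.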

Test [11] in a line: CEETOX_H295R_OHPREG: CeeTox H295R High-throughput Steroidogenesis Assay for OH-Pregnenolone (OHPREG) (AID 2283434). The settings on record: actives raise or lower the signal. The procedure, abridged: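 Readout: HPLC-MS/MS of 17alpha-hydroxypregnenolone in medium after 48 h chemical exposure of H295R cells pretreated with forskolin. Values fitted bidirectionally relative to DMSO; chemicals reducing viability to 20–70% were retested after 10-fold dilution.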

Test [12] can be described thus: CEETOX_H295R_OHPROG: CeeTox H295R High-throughput Steroidogenesis Assay for OH-Progesterone (OHPROG) (AID 2283435). Particulars: actives raise or lower the signal. The procedure, abridged:
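Medium steroid levels read by LC-MS/MS after 48 h chemical treatment (0.1% DMSO) of human adrenal H295R cells that had been forskolin-primed (10 uM, 48 h). Gain or loss fitted against DMSO; MTT cytotoxicity checked per well.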

The nature of test [13]: CEETOX_H295R_ANDR: CeeTox H295R High-throughput Steroidogenesis Assay for Androstenedione (ANDR) (AID 2283436). Particulars: actives raise or lower the signal. A digest of the protocol:
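Steroidogenesis in H295R adrenal cells after 48 h dosing; androstenedione quantified by LC-MS/MS, with DMSO as negative control and baseline for bidirectional curve fitting.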

A short description of test [14]: CEETOX_H295R_CORTIC: CeeTox H295R High-throughput Steroidogenesis Assay for Corticosterone (CORTIC) (AID 2283437).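 Further: corticosterone secreted into medium quantified by mass spectrometry.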 Particulars: actives raise or lower the signal. A digest of the protocol: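 Steps: seed H295R, adhere overnight; 10 uM forskolin 48 h; replace with chemical (0.1% DMSO) 48 h; extract medium with MTBE; quantify corticosterone by HPLC-MS/MS; score bidirectionally vs DMSO.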

The nature of test [15]: CEETOX_H295R_CORTISOL: CeeTox H295R High-throughput Steroidogenesis Assay for Cortisol (AID 2283438).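 Further: cortisol secreted into medium quantified by LC-MS/MS.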 The settings on record: actives raise or lower the signal. The procedure, abridged: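 Cortisol measured by HPLC-MS/MS after MTBE extraction of medium from H295R cells exposed 48 h to chemical (0.1% DMSO), following 48 h prestimulation with 10 uM forskolin. Viability assessed by MTT in the same wells.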

A short description of test [16]: CEETOX_H295R_DOC: CeeTox H295R High-throughput Steroidogenesis Assay for DOC (AID 2283439). The settings on record: actives raise or lower the signal. A digest of the protocol: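 11-Deoxycorticosterone quantified in medium by MTBE extraction and HPLC-MS/MS after 48 h chemical exposure (0.1% DMSO) of forskolin-primed (10 uM, 48 h) H295R cells. Same-well MTT viability; data fitted bidirectionally against DMSO.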

Test [17] is described as follows: CEETOX_H295R_PROG: CeeTox H295R High-throughput Steroidogenesis Assay for Progesterone (PROG) (AID 2283442). The settings on record: actives raise or lower the signal. The procedure, abridged: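 H295R adrenal cells prestimulated 48 h with 10 uM forskolin, then exposed 48 h to test chemical in 0.1% DMSO. Progesterone in medium quantified by HPLC-MS/MS after MTBE extraction; viability checked by MTT in same wells.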

The values that follow come from PubChem BioAssay (EPA / NIEHS).

The AC50 is the midpoint of the concentration-response curve, whichever way the signal moves.

Inconclusive results are not listed. The source made the active and inactive calls. How the source made its calls, unless noted: active means hit-call score of the fitted dose curve at least 0.9, where 1 is the maximum; inactive means score below 0.9.

Chain of Retinoic acid receptor RXR-alpha (Homo sapiens) (P19793 whole entry, looked up, the tested form may be a part): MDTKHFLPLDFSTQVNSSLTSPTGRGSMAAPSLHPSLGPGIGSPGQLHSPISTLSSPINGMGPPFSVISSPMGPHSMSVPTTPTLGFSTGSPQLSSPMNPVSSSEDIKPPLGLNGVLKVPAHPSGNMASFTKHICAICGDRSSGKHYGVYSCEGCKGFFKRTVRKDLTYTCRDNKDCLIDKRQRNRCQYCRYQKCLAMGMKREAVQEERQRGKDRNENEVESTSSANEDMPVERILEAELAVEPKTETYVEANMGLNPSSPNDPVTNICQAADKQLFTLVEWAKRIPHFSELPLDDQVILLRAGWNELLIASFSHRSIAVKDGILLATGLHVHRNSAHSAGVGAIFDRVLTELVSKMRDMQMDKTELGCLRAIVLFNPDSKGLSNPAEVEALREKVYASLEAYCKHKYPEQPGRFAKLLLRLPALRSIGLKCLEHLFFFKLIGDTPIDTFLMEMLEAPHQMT
Chain of Peroxisome proliferator-activated receptor gamma (Homo sapiens) (P37231 whole entry, looked up, the tested form may be a part): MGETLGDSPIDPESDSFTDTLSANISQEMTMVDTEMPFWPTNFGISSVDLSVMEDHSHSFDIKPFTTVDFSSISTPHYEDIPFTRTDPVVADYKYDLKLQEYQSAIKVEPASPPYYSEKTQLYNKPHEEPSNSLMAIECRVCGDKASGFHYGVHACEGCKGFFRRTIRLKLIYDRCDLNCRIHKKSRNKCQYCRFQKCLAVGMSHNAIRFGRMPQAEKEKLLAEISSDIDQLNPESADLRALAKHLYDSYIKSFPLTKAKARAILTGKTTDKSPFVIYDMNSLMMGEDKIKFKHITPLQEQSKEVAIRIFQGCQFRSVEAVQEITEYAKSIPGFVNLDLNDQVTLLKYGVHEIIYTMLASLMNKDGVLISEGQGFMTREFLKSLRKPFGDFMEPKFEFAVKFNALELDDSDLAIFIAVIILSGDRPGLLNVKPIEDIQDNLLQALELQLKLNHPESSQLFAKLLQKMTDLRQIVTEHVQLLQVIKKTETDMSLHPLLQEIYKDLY
Chain of Fatty acid synthase (Homo sapiens) (P49327 whole entry, looked up): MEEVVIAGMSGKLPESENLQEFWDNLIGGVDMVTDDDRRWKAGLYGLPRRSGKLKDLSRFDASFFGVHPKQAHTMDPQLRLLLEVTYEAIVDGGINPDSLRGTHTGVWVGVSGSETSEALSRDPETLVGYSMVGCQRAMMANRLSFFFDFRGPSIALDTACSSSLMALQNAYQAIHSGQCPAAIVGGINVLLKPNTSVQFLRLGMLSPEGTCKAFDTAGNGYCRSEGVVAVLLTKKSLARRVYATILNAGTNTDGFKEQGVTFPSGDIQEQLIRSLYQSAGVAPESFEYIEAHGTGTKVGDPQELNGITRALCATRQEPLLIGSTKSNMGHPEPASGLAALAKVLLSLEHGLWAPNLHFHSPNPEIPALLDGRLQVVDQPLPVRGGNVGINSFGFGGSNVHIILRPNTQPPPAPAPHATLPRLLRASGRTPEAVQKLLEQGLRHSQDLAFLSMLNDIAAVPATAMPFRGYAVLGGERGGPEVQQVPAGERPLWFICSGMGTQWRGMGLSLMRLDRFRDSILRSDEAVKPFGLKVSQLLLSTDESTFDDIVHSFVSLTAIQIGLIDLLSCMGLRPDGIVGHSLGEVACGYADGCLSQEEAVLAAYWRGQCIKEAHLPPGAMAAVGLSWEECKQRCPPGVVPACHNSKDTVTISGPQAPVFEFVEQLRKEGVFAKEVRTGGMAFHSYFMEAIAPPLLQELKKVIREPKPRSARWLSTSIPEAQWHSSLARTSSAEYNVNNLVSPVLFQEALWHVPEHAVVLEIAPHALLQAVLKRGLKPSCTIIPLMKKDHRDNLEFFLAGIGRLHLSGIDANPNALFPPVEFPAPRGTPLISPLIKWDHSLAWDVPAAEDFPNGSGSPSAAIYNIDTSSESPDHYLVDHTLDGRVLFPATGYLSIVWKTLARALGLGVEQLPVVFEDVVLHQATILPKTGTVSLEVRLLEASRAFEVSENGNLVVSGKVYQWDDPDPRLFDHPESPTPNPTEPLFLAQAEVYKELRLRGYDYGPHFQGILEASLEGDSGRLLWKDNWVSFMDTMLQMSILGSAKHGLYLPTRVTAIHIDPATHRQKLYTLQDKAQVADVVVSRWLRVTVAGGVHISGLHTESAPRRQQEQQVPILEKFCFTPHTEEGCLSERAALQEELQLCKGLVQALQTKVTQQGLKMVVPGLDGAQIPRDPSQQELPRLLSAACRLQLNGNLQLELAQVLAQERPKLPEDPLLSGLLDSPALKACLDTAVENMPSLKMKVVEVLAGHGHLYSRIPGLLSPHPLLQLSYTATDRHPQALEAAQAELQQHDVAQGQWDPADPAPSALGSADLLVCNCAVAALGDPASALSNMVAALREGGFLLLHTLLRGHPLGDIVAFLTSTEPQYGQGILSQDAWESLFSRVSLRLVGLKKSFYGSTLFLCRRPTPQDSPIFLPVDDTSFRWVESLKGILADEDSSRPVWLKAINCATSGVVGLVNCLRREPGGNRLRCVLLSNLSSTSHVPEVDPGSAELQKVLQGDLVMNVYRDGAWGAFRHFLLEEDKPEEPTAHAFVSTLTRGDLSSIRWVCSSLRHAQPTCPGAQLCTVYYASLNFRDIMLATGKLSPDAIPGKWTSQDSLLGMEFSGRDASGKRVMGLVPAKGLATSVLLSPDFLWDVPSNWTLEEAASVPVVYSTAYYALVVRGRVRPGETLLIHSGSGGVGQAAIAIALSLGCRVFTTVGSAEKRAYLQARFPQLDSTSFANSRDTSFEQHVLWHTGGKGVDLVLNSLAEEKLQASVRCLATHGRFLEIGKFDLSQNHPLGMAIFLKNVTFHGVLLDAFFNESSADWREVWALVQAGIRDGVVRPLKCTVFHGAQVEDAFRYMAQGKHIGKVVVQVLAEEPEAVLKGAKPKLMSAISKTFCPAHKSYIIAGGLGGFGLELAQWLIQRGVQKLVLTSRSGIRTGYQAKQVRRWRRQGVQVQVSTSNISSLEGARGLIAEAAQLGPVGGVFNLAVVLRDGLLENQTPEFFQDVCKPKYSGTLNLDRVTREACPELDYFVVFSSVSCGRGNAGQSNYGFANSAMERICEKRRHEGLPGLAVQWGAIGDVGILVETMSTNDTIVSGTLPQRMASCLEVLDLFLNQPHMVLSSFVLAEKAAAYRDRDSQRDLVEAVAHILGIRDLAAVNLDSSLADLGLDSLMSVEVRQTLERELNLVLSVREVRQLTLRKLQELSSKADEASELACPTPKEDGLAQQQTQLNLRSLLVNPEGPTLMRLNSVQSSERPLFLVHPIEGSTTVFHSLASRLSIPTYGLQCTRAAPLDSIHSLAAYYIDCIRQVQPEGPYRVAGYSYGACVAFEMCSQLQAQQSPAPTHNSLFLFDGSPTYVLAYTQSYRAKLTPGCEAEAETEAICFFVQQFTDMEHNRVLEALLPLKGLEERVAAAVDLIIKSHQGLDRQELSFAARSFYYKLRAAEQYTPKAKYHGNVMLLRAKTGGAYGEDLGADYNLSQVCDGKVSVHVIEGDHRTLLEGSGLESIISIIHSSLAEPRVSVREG

As for `CCNc1ccccc1`, the compound was classed as inactive in [1], in test [2], in test [3], in test [4], in [5] and in test [6]. Also, the call in test [7] and in test [8] was inactive.

As for `CCOCCO`, the result in test [1], in test [2], in [3], in [4], in test [9] and in test [6] was inactive. Besides, the compound was classed as inactive in test [7] and in test [8].

For the compound `CNCc1ccc(NC(=O)c2c[nH]c3c2C(=O)CCC3)cc1`, the compound was classed as inactive in [1], in test [2], in test [3], in test [4], in test [5] and in test [6]. Further, in test [8], the compound was called inactive.

Turning to `O=P(OC(CCl)CCl)(OC(CCl)CCl)OC(CCl)CCl`, the outcome in test [1], in test [2], in test [3] and in test [5] was inactive. For the same compound, the AC50 is 0.232 µM (active) in test [4], 50 µM (active) in test [9], 90.8 µM (active) in test [6] and 50 µM (active) in test [8].

Consider `CCOc1cccc(-n2cc(C(=O)N3CCN(c4cc(C(=O)O)c5ccccc5c4)CC3)nc2-c2ccc(C)cc2)c1`, for which the result in test [2], in [3], in test [10], in [11], in [12] and in test [13] was inactive. Also, the result in test [14], in test [15], in test [16], in test [17], in test [4] and in test [5] was inactive. Also, the outcome in [6] was inactive. The figures for the AC50 in test [9], in [7] and in test [8] were 80.5 µM (active), 82.4 µM (active) and 31.6 µM (active), respectively.

Turning to `CCCCCCCCCCCCc1ccccc1`, the result in test [2], in [3], in [4], in [9], in test [6] and in test [7] was inactive. Also, the call in [8] was inactive.
